# Out of some 330,000 compounds screened, about 4,600 (1.4%) were called active.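 Rule for the calls: active = inhibition of 40% or more at the single tested concentration; inactive = the rest.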 The entries come from a sample that favours actives as a whole.
# Assay: growth inhibitors of isogenic TIM10 control yeast, primary screen, counter-screen for tim10-1 yeast inhibitor project, luminescence, uHTS (AID 463195);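 note: wild-type TIM10 isogenic control strain grown at permissive 25 °C; 0% = DMSO yeast wells and 100% = minimal medium wells without yeast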
# Settings: S. cerevisiae TIM10 strain growth, BacTiter-Glo luminescence, 24 h; at 10 µM; stronger effect = higher value
row,SMILES,inhibition
1,O=C(CN1CCSCC1)N/N=C/c1ccc(F)cc1F,-5.91% (inactive)
2,COc1ccc(S(=O)(=O)Nc2cc(C)on2)cc1NC(C)=O,12% (inactive)
3,COc1ccc(S(=O)(=O)N2CCN(C(C)C(=O)Nc3ccc(C(C)C)cc3)CC2)cc1 (stereo not given),44.9% (active)
4,Cc1onc(NC(=O)c2ccc([N+](=O)[O-])o2)c1Br,46.6% (active)
5,COc1cc2ccccc2cc1C(=O)N1CCOCC1,5.86% (inactive)
6,OC(c1ccccc1)c1nccn1Cc1ccccc1 (stereo not given),8.31% (inactive)
7,Oc1[nH]c2ccc(Br)cc2c1N=Nc1nn[nH]n1,6.35% (inactive)
8,CCC1=NN(C(=O)Cc2ccc([N+](=O)[O-])cc2)C(O)(c2ccc(Br)cc2)C1 (stereo not given),27% (inactive)
9,Cc1ccc(Nc2nc(Cl)c(C=O)s2)cc1,41.1% (active)
10,O=C1c2ccccc2S(=O)(=O)c2cc(N3CCN(c4ccccn4)CC3)ccc21,-6.37% (inactive)
11,CC1(C)C(C=C(Cl)Cl)C1C(=O)N(Cc1ccc(Cl)cc1)C1CCS(=O)(=O)C1 (stereo not given),17.4% (inactive)
12,COc1ccc(C(=O)ON=C2c3ccccc3-c3ccccc32)cc1OC,18% (inactive)
13,CCN(CC)CCN(C(=O)c1cc(Cl)sc1Cl)c1nc2cc3c(cc2s1)OCO3,23.3% (inactive)
14,CN(c1ccc(OCC(=O)O)cc1)S(=O)(=O)c1ccc2ccccc2c1,-10.2% (inactive)
15,CC(=NCc1ccc2c(c1)OCO2)C1=C(O)c2ccccc2C1=O,70.5% (active)
16,CCOC(=O)/C(C#N)=C\c1c(C)cc(C)c(COC(C)=O)c1C,19% (inactive)
17,CSc1ccc(S(=O)(=O)NC2CCCCC2)cc1,5.32% (inactive)
18,Cc1ccc(C(C)C)cc1OCC(=O)Nc1ccccc1N1CCCC1,-2.85% (inactive)
19,CCN(Cc1nc2ccccc2c(=O)[nH]1)Cc1cc(=O)oc2cc(C)c(C)cc12,-2.16% (inactive)
20,Cc1cc(C)cc(OCC(=O)O/N=C(\N)Cc2ccc([N+](=O)[O-])cc2)c1,18.5% (inactive)
21,c1ccc(-c2nnc3n2NC(c2ccc4c(c2)OCO4)S3)cc1 (stereo not given),57.8% (active)
22,CCN(CC(=O)NC(C)C)C(=O)CCNC(=O)c1ccc(Cl)cc1,10.6% (inactive)
23,Cc1ccc(N2C(=O)CC(Sc3ncn[nH]3)C2=O)cc1 (stereo not given),26.4% (inactive)
24,Cc1ccc(N2C(=O)CC(NCc3ccc4c(c3)OCO4)C2=O)cc1Cl (stereo not given),9.87% (inactive)
25,O=C(CSc1cccc[n+]1[O-])c1ccc(Cl)cc1,1.21% (inactive)
